Compound activity deposited in PubChem BioAssay by National Center for Advancing Translational Sciences (NCATS).
An excerpt weighted towards active compounds, which were near 2.6% of everything screened.
Cruzain inh Det: inhibitors of Trypanosoma cruzi cruzain with detergent; purified cruzain, Z-FR-AMC fluorescence, 0.01% Triton; Potency, µM, hits mostly inhibitors; 200,000 tested, 0.43% active; AID 1478; note: nearly all actives have a fitted effect of over 40% in size
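Cruzain (1.5 nM) preincubated 15 min at RT with compound in 100 mM sodium acetate pH 5.5, 5 mM DTT, 0.01% Triton X-100. Reaction started with 2 uM Z-FR-AMC; AMC fluorescence (ex 360/em 450 nm) change over 60 s gave rate.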
Cruzain noTriton: cruzain (T. cruzi) inhibition without detergent; 200,000 tested, 2.3% active; AID 1476; Potency, µM, most hits filed as inhibitors; purified cruzain, Z-FR-AMC fluorescence, no detergent; P25779; note: nearly all actives have a fitted effect of over 40% in size
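Purified cruzain at 1.5 nM, pre-incubated 15 min with compound at room temperature in 100 mM sodium acetate pH 5.5, 5 mM DTT, 0.00005% Triton X-100. Reaction started with 2 uM Z-FR-AMC; AMC fluorescence increase over 60 s gives rate.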
Papain counter: counter-screen for cruzain inhibitors: papain inhibition. shares compounds with Cruzain inh Det. purified papain, Z-FR-AMC fluorescence cleavage. Potency, µM, usual class: inhibitors. 410 tested, 41% active. AID 2161; note: nearly all actives have a fitted effect of over 35% in size
Target sequence (P00784 whole entry, looked up): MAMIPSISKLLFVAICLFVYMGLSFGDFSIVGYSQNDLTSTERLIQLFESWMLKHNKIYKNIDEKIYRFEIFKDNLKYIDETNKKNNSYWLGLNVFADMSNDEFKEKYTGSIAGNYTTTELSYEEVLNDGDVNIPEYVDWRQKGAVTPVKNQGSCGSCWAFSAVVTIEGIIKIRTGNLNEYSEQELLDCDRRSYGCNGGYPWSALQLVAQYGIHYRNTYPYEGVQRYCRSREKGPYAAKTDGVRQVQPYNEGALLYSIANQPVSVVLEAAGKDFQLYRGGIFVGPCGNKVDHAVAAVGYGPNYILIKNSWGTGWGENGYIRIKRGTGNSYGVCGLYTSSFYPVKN
Numbers stand for hits. Calls come from the whole dose curve; as a rule, active = well fitted curve in the direction sought with a large enough effect; inconclusive = small, poorly fitted or top-dose-only effect, or another doubt; inactive = no such curve, though single readings can be large; an effect the other way counts as inactive or inconclusive.

How did CCOc1ccc(N2C(=O)C3C(C2=O)C3(c2ccccc2)c2ccccc2)cc1 (stereo unspecified) do in these assays?
Cruzain inh Det: inactive; Cruzain noTriton: inactive

What do the screens show for `CSC(N)=NCCCC(N)C(=O)O` (stereo unspecified)?
Cruzain inh Det: inactive; Cruzain noTriton: inactive

What do the screens show for `Cc1ccc(N/N=C(\Cc2nc3ccccc3[nH]2)c2ccccc2)cc1`?
Cruzain inh Det: inactive; Cruzain noTriton: 25.1µM

How did Cc1ccc2[nH]c(=O)c(CN(Cc3ccco3)Cc3nnnn3Cc3ccco3)cc2c1 do in these assays?
Papain counter: inactive

Results for Cc1ccc(NC(=O)N2CCC3(CC2)Oc2ccccc2C(=O)N3Cc2ccc(F)cc2)cc1 ?
Cruzain inh Det: inactive; Cruzain noTriton: inconclusive

What do the screens show for `c1ccc2c(NC3CC3)nc(-c3ccoc3)nc2c1`?
Cruzain inh Det: inactive; Cruzain noTriton: inactive

Results for CN1CCN([C@@H](c2ccccc2)c2ccc(Cl)cc2)CC1 ?
Cruzain inh Det: inactive; Cruzain noTriton: inactive

What do the screens show for `ONC(=Nc1ccc(Cl)cc1)c1ccc(Cl)cc1`?
Cruzain inh Det: inactive; Cruzain noTriton: inactive

Results for CC(=O)N1CCN(C(=S)c2ccc(-c3ccc(Cl)cc3)o2)CC1 ?
Cruzain inh Det: 8.91µM; Cruzain noTriton: inconclusive; Papain counter: 15.8µM

What do the screens show for `O=C(Nc1nc(-c2ccccc2)cs1)c1ccc2c(c1)S(=O)(=O)c1ccccc1C2=O`?
Cruzain inh Det: inactive; Cruzain noTriton: inconclusive

What do the screens show for `CCc1ccc(-n2c(=O)c3cccnc3n2CC(=O)N(CC)c2cccc(C)c2)cc1`?
Cruzain inh Det: inactive; Cruzain noTriton: inconclusive

How did COc1ccc(OC)c(NC(=O)c2c(N3CCCC3=O)c3cc(OC)ccc3n2C)c1 do in these assays?
Cruzain inh Det: inactive; Cruzain noTriton: inconclusive

How did COC(=O)C1=C(C)OC(N)=C(C#N)C1c1ccc(OC)c(OC)c1OC (stereo unspecified) do in these assays?
Cruzain inh Det: inactive; Cruzain noTriton: inactive

How did O=[N+]([O-])c1ccc(Cl)c(/C=N/NC(=S)Nc2ccccc2)c1 do in these assays?
Cruzain inh Det: inactive; Cruzain noTriton: 25.1µM

Results for CC(C)(C)C(=O)[C@H](C(c1ccccc1)N1CCOCC1)N1CCOCC1 (stereo partly specified) ?
Cruzain inh Det: inactive; Cruzain noTriton: inactive

What do the screens show for `CS(=O)(=O)N(CC(=O)Nc1ccc2c(c1)OCCO2)Cc1ccccc1`?
Cruzain inh Det: inactive; Cruzain noTriton: inactive

How did O=C(NCc1ccco1)c1ccc2c(c1)N(Cc1cccc(Cl)c1)C(=O)c1ccccc1S2(=O)=O do in these assays?
Cruzain inh Det: inactive; Cruzain noTriton: inconclusive

What do the screens show for `COc1ccc(S(=O)(=O)NCCC(C)C)cc1OC`?
Cruzain inh Det: inactive; Cruzain noTriton: inactive

What do the screens show for `CCN1CCCC1CNc1ncnc2c1[nH]c1ccc(Cl)cc12` (stereo unspecified)?
Cruzain inh Det: 25.1µM; Cruzain noTriton: 15.8µM; Papain counter: inactive

Results for O=C(CNC(=O)C1CCCCC1)OCC(=O)c1cccc(Cl)c1 ?
Papain counter: 14.1µM

How did O=C(COC(=O)CNC(=O)C1CCCCC1)Nc1ccc2ccccc2c1 do in these assays?
Cruzain inh Det: 4.5µM; Cruzain noTriton: 7.9µM; Papain counter: inactive

Results for CCn1c(=O)c2cc(C(=O)N3CCN(c4cccc(Cl)c4)CC3)sc2c2ccccc21 ?
Cruzain inh Det: inactive; Cruzain noTriton: inactive

Results for O=C(NCCc1ccccc1)C(=O)NCC(c1cccs1)S(=O)(=O)c1cccs1 (stereo unspecified) ?
Cruzain inh Det: inactive; Cruzain noTriton: inactive

What do the screens show for `CCOc1nc(C#N)nc(N2CCCCC2)n1`?
Cruzain inh Det: 0.562µM; Cruzain noTriton: 0.501µM; Papain counter: 2.24µM

What do the screens show for `C=C(C)Cn1c(SCC(=O)Nc2cccc(Cl)c2)nc2sc3c(c2c1=O)CCCC3`?
Cruzain inh Det: inactive; Cruzain noTriton: inconclusive

How did CCOC(=O)c1sc2ccccc2c1S(=O)(=O)N1CCN(c2cccc(OC)c2)CC1 do in these assays?
Cruzain inh Det: inactive; Cruzain noTriton: inactive

Results for COc1ccc(NC(=O)Nc2nnc(N(C)C3CCCCC3)s2)c(OC)c1 ?
Cruzain inh Det: inactive; Cruzain noTriton: inactive

What do the screens show for `CC1CC2(C)Oc3ccccc3C3OCC1(COC(=O)Nc1ccccc1)C(C)C32` (stereo unspecified)?
Cruzain inh Det: inactive; Cruzain noTriton: inactive

What do the screens show for `CS(=O)(=O)c1ccc([C@H](O)[C@H](CF)NC(=O)C(Cl)Cl)cc1`?
Cruzain inh Det: inactive; Cruzain noTriton: inactive

What do the screens show for `Cc1ccc(/C=N/N2CCN(Cc3ccccc3)CC2)s1`?
Cruzain inh Det: inactive; Cruzain noTriton: inactive

Results for N#Cc1ccc(NC(=O)COC(=O)CNC(=O)C2CCCCC2)cc1 ?
Cruzain inh Det: 3.98µM; Cruzain noTriton: 3.98µM; Papain counter: inactive

What do the screens show for `Cc1oc2ccc(O)c(CN3CCN(C)CC3)c2c1C(=O)Nc1cccc(Cl)c1C`?
Cruzain inh Det: inactive; Cruzain noTriton: inactive

What do the screens show for `COc1ccccc1-n1c(SCC(=O)NC2CCS(=O)(=O)C2)nc2cc([N+](=O)[O-])ccc21` (stereo unspecified)?
Cruzain inh Det: inactive; Cruzain noTriton: inconclusive
